# Compound activity (PubChem BioAssay)
# KCNQ2 pot: KCNQ2 (rat) channel potentiation | O88943 | CHO-K1 KCNQ2, FluxOR thallium flux fluorescence; stronger effect = higher value | B-score at 10 µM | 310,000 compounds, 0.54% hits | AID 2239;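 active = fluorescence ratio B-score at least 3 SD of library B-scores, with initial fluorescence B-score within 3 of them, cut at about 5.3 in these data; same plate scores as AID 2156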;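 also: B-score of peak minus minimum over baseline fluorescence ratio after K+ and Tl+ stimulus; positive B-score means potentiation of KCNQ2 with more thallium influx and brighter signal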
# KCNQ2 inh: inhibitors of rat KCNQ2 potassium channel | O88943 | CHO-K1 KCNQ2, FluxOR thallium flux, 20 min; stronger effect = lower value | B-score at 10 µM | 310,000 compounds, 1.1% hits;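 active = fluorescence ratio B-score at most minus 3 library SDs, with starting brightness B-score within 2 library SDs, cut at about -5.5 in these data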
# An asterisk follows results filed as active; i = inactive; nt = no result given. Rows were chosen to be rich in hits. Some 1.6% of all compounds tested hit in one or more screens of this group.
SMILES,KCNQ2 pot,KCNQ2 inh
CCn1cc([N+](=O)[O-])c(C(=O)Nc2nc3ccc(OC)cc3s2)n1,0.02,i
Cc1[nH]c2ccc(C(=O)N3CCN(c4cccc(Cl)c4)CC3)cc2c1C,-6.2,-6.2*
Cc1cc(Oc2ccc(N)cn2)cc(C)c1Cl,0.02,i
COc1ccc(OC)c(-c2cc(C(=O)Nc3cccc(Cl)c3)no2)c1,-7.5,-7.5*
O=C(NC(=S)NCCN1CCOCC1)c1ccc(Cl)cc1,1.6,i
Cc1cc(C)c2cc(C(c3nnnn3C3CCCC3)N3CCOCC3)c(=O)[nH]c2c1 (stereo not given),-6,-6*
COc1ccc(S(=O)(=O)NCc2ccc(C(=O)N3CCc4ccccc4C3)cc2)cc1,nt,i
OC(CNCc1ccccc1)COc1ccccc1 (stereo not given),nt,i
COc1ccc(N2CCN(c3oc(COc4ccc(Cl)cc4Cl)nc3C#N)CC2)cc1,0.01,i
C=CCOc1ccc(CN(C)CC(O)COc2ccc(CCC(C)=O)cc2)cc1 (stereo not given),1.1,i
CCNC(=O)NC(=O)C(C)Sc1nc2ccccc2n1CC(C)C (stereo not given),nt,i
Cc1ccccc1OCC(=O)Nc1ccccc1N1CCC(C)CC1,-6.2,-6.2*
Cc1ccc(C(=O)NCC(=O)OCC(=O)Nc2ccccc2[N+](=O)[O-])cc1,1.2,i
CCN1C(=O)C(CC(=O)Nc2ccc(F)cc2)N(CCc2ccc(OC)cc2)C1=S (stereo not given),-6.7,-6.7*
CCOc1ccccc1C(=O)N[C@H](C(=O)OCc1cc(=O)oc2cc(C)ccc12)C(C)C,nt,i
COc1ccc(OC)c2nc(-c3ccc4c(c3)OCO4)ccc12,0.01,i
CC(=O)Nc1ccc(N(C(=O)c2ccco2)C(C(=O)NC2CCCC2)c2ccncc2)cc1 (stereo not given),2,i
O=C(c1nc2ccc(Cl)cn2c1CN1CCC(O)CC1)N1CCc2ccccc2C1,0.37,i
Clc1cc(Cl)cc(C2=NCCC(c3ccccc3)O2)c1 (stereo not given),nt,i
CCn1c(SC(C)C(=O)N2CCOCC2)nc2sc(C)c(C)c2c1=O (stereo not given),1.1,i
CCC(C)NC(=O)CSc1nnc(-c2cc(-c3cccs3)nc3ccccc23)o1 (stereo not given),nt,i
Cc1cc(C)c(OCC(=O)OCC(=O)N2c3ccccc3CC2C)c(C)c1 (stereo not given),0.22,i
OCc1cn(-c2ccccc2)nc1-c1ccc(-c2nn(-c3ccccc3)cc2CO)cc1,0.53,i
COc1ccc([C@H]2[C@H](C(=O)C(C)(C)C)N3N=Cc4ccccc4C3[C@]23N=C(c2ccccc2)OC3=O)cc1 (stereo not given in full),-9.5,-9.5*
ONC(=Nc1ccc(Cl)cc1)c1ccccc1,0.25,i
SMILES,KCNQ2 pot,KCNQ2 inh
COc1ccc(-c2cc(C(=O)Nc3cccc(Cl)c3)no2)cc1,nt,i
Clc1ccccc1-c1nnc2n1-c1ccccc1SC2,nt,i
Cc1ccc(C(=O)Nc2cc(Cl)ccc2Oc2ccccc2)cc1[N+](=O)[O-],-6.1,-6.1*
O=C(CSc1nnc(-c2ccc(O)cc2)n1Cc1ccco1)c1cccs1,0.02,i
Cc1nc(C(=O)Nc2cc(Cl)ccc2Cl)nn1-c1cc(OC(C)C)c(Cl)cc1Cl,-6.4,-6.4*
Cc1cccc(CSc2nnc(-c3cccs3)n2Cc2ccco2)c1,-6.1,-6.1*
O=C(NCC(=O)N(Cc1ccccc1)C(C(=O)NCC1CCCO1)c1ccccc1)c1cccs1 (stereo not given),-5.6,-5.6*
CCOC(=O)c1ccc(S(=O)(=O)N2CCN(CC(=O)NC(=O)NC3CCCCC3)CC2)cc1,-5.6,-5.6*
CCN(CC)C(=O)CSc1nc(-c2ccc(C)cc2)nc2c1COC(C)(C)C2,-7.4,-7.4*
CC(C)OC(=O)[C@H]1[C@H](c2ccc(Cl)cc2)[C@@](C#N)(C(N)=O)[C@@H]2C=CC(C(N)=O)=CN21,nt,i
O=c1c2cn(Cc3ccccc3)c3ccccc3c-2nn1Cc1ccc(F)cc1Cl,0.38,i
CCN1C(c2ccccc2)C(C)C(=O)C(C)C1c1ccccc1 (stereo not given),-8.4,-8.4*
Cc1ccc(-c2cc(C(F)F)n3ncc(C(=O)N4CCN(c5cccc(C)c5C)CC4)c3n2)cc1,-6.4,-6.4*
Cc1ccc(NC(=O)CSc2nc3ccccc3c(=O)n2CCCN2CCCCC2)cc1Cl,-7.9,-7.9*
O=C(N1CCC(n2nc(-c3ccccc3)oc2=O)CC1)C1(c2ccc(Cl)cc2)CC1,-8.2,-8.2*
CC(=O)Nc1cccc(NC(=O)C(C)N2c3cccc4cccc(c34)S2(=O)=O)c1 (stereo not given),0.02,i
S=C(Cc1ccccc1)NCCc1ccccc1,nt,i
CCOc1ccc(C2=NNC(c3cccnc3)=Nc3ccc(OC)cc32)cc1,nt,i
Cn1c(Cc2cccs2)nnc1SCC(=O)Nc1ccccc1F,nt,i
